Several values for one entry are separate records, joined by “and”; a condition that tells them apart may be missing. Equal entries are not always repeated. Activity calls are given as the source filed them. Unless noted, how the calls were made is not given here.
Tests used:
[1] = test system: Wnt5a (protein binding on small-molecule microarray); experiment: small molecules binding Wnt5a protein – biophysical, small-molecule microarray, 635/667 nm fluorescence, primary screen (AID 1142); conditions: 635 nm fluorescence, higher = more signal;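 further: fluorescence read at 667 nm with signal to noise per printed feature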
[2] = ATP-based viability of Huh7 replicon cells – cell-based, CellTiter-Glo luminescence, basal, 48 h, cytotoxicity control for HCV replication inhibitor project, primary screen (AID 1143); conditions: higher = more signal, called active from +8 up or from −8 down;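 further: Huh7 hepatoma cells carrying a hepatitis C replication reporter with no stimulus; test concentration not given here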
[3] = Pseudomonas biofilm growth suppression – PAO1 strain, BacTiter-Glo luminescence, LB-PBS, primary screen (AID 1144); conditions: P. aeruginosa PAO1 biofilm, 12 h, higher = more signal
[4] = basal CRE-LacZ reporter activity in PC12 – cell-based, unstimulated, primary screen (AID 1145); conditions: no forskolin, luminescence, 4.5 h, higher = more signal, called active from +8 up or from −8 down
[5] = forskolin-driven CRE-LacZ activity in PC12 – cell-based, CRE-LacZ reporter, forskolin-stimulated, primary screen (AID 1146); conditions: luminescence, 4.5 h, higher = more signal, called active from +8 up or from −8 down;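 further: PC12 cells with 6xCRE LacZ reporter stimulated by forskolin 10 µM; beta-galactosidase reporter signal reflecting CREB driven transcription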
[6] = molecular target: Streptavidin (Streptomyces avidinii) (UniProt P22629); experiment: compounds binding control protein streptavidin – biophysical, small-molecule microarray, 635/667 nm fluorescence, artefact control for SMM compound annotation, primary screen (AID 1147); conditions: higher = more signal;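 further: signal reflects streptavidin binding to arrayed compounds as a control protein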
Sequence of Streptavidin (Streptomyces avidinii) (P22629 whole entry, looked up): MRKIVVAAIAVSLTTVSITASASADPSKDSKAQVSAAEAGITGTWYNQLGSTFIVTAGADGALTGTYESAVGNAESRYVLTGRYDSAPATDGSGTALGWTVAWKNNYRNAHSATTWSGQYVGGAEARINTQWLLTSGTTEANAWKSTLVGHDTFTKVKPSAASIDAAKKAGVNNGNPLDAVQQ

[7] = probe aInhba binding on compound microarray – biochemical, small-molecule microarray, 635/667 nm fluorescence, primary screen (AID 1148); conditions: higher = more signal;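 further: score merges 667nm spot fluorescence with signal-to-noise for antibody binding to printed compounds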
Torsin-1A (Homo sapiens) [8] = molecular target: Torsin-1A (Homo sapiens) (UniProt O14656); experiment: TOR1A wild-type binding on microarray – cell lysate, small-molecule microarray, lysate, 635/667 nm, primary screen (AID 1149); conditions: COS7 hTOR1A-WT lysate, 635 nm fluorescence, higher = more signal
Sequence of Torsin-1A (Homo sapiens) (O14656 whole entry, looked up): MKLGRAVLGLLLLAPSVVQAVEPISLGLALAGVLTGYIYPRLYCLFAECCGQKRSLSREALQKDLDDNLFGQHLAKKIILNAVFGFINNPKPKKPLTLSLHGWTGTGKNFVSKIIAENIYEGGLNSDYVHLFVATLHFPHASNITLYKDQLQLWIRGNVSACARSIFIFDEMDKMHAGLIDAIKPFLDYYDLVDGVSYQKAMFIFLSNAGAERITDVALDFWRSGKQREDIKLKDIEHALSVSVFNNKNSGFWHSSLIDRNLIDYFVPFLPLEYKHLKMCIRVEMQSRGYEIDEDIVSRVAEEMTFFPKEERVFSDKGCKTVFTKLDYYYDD

Torsin-1A (Homo sapiens) [9] = molecular target: Torsin-1A (Homo sapiens) (UniProt O14656); experiment: torsin A mutant lysate binding on microarrays – cell lysate, small-molecule microarray, COS7 lysate, 635/667 nm fluorescence, primary screen (AID 1150); conditions: COS7 hTOR1A mutant lysate, 635 nm fluorescence, higher = more signal;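 further: score pools 667 nm emission and signal to noise measuring lysate protein binding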
[10] = test system: Sonic hedgehog protein (Shh); experiment: Sonic hedgehog microarray binding compounds – biochemical, small-molecule microarray, 635/667 nm fluorescence, primary screen (AID 1151); conditions: 635 nm fluorescence, higher = more signal;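 further: Shh protein binding to compounds spotted on small-molecule microarray slides; score combines spot fluorescence intensity with signal-to-noise across triplicate slides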
[11] = optical density shifts of acrAB sulA E. coli – strain DRC41, OD650, 48 h, E. coli filamentation inducer project, primary screen (AID 1152); conditions: higher = more signal, called active from +8 up or from −8 down;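 further: E. coli MC1000 strain DRC41 lacking acrAB efflux pump and sulA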
[12] = probe aLefty1 binding on compound microarray – biochemical, small-molecule microarray, 635/667 nm fluorescence, primary screen (AID 1153); conditions: higher = more signal;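 further: score merges spot fluorescence with signal-to-noise ratio from the scanned slide images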
[13] = plasmodial surface anion channel blockers, osmotic lysis – cell-based, P. falciparum Indochina, OD700, 1 h, primary screen (AID 1154); conditions: P. falciparum Indochina infected RBC osmotic lysis, higher = more signal, called active from +8 up or from −8 down
[14] = plasmodial surface anion channel blockers, osmotic lysis – cell-based, P. falciparum Indochina, OD700, 2 h, primary screen (AID 1155);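 further: lysis reports solute entry through the parasite surface anion channel PSAC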; conditions: P. falciparum Indochina infected erythrocytes, higher = more signal, called active from +8 up or from −8 down
[15] = changes in parasitized red cell lysis, either direction – P. falciparum Indochina, OD700, 3 h, PSAC antagonist project, primary screen (AID 1156); conditions: P. falciparum-infected erythrocytes, osmotic lysis, higher = more signal, called active from +8 up or from −8 down
[16] = plasmodial surface anion channel blockers, osmotic lysis – cell-based, P. falciparum Indochina, OD700, 18 h, primary screen (AID 1157); conditions: P. falciparum Indochina infected erythrocytes, osmotic lysis OD700, 18 h; higher = more signal, called active from +8 up or from −8 down
[17] = S6 kinase pathway phospho-S6 level changes – cell-based, A549, cytoblot, luminescence, serum-stimulated, primary screen (AID 1158); conditions: 5 h, higher = more signal;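 further: serum-stimulated A549 lung adenocarcinoma cells; signal is phosphorylated S6 detected by cytoblot immunostaining with HRP secondary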
[18] = molecular target: NADPH oxidase 2 (Homo sapiens) (UniProt P04839); experiment: compounds shifting NOX2 Amplex Red fluorescence – cell-based, HEK293-NOX2, PMA-stimulated, NOX inhibitor project, primary screen (AID 1159); conditions: 45 min, higher = more signal, called active from +8 up or from −8 down; further: test concentration not given here
Sequence of NADPH oxidase 2 (Homo sapiens) (P04839 whole entry, looked up): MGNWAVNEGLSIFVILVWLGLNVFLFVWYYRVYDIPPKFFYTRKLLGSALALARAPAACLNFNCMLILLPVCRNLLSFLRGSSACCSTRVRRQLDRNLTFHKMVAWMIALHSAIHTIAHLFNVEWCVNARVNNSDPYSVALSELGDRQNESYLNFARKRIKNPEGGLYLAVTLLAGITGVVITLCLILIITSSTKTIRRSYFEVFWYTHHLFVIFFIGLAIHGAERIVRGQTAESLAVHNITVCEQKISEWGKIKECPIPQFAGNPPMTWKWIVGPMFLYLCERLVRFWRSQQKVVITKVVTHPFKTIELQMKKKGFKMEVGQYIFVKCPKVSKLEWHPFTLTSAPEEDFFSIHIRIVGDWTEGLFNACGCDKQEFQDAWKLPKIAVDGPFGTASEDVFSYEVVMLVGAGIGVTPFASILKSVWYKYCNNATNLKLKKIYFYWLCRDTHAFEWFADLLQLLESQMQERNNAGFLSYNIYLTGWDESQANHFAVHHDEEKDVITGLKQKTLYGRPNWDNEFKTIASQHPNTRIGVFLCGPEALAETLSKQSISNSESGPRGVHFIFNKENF

[19] = molecular target: NADPH oxidase 4 (Homo sapiens) (UniProt Q9NPH5); experiment: compounds shifting NOX4 Amplex Red fluorescence – cell-based, HEK293-NOX4, tetracycline-induced, NOX inhibitor project, primary screen (AID 1160); conditions: HEK293-NOX4, Amplex Red H2O2 fluorescence, 45 min; higher = more signal, called active from +8 up or from −8 down
Sequence of NADPH oxidase 4 (Homo sapiens) (Q9NPH5 whole entry, looked up): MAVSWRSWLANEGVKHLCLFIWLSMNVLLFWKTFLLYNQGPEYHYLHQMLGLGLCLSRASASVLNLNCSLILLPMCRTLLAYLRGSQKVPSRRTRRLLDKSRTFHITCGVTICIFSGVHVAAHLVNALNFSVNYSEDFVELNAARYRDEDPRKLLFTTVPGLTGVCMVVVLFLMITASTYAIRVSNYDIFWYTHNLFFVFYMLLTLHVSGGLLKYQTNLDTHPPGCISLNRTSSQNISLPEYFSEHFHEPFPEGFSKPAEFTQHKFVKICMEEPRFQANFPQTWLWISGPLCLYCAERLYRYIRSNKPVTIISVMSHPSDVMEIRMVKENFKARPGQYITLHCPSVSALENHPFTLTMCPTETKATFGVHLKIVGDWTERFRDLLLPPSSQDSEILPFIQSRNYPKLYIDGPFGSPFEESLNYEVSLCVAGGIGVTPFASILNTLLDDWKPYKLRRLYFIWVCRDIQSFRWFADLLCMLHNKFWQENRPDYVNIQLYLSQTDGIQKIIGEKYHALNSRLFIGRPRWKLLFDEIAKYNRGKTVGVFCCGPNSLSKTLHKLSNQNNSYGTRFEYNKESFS

[20] = molecular target: NADPH oxidase 5 (Homo sapiens) (UniProt Q96PH1); experiment: compounds shifting NOX5 Amplex Red fluorescence – cell-based, HEK293-NOX5, NOX inhibitor project, primary screen (AID 1161); conditions: HEK293-NOX5, ionomycin, 45 min, higher = more signal
Sequence of NADPH oxidase 5 (Homo sapiens) (Q96PH1 whole entry, looked up): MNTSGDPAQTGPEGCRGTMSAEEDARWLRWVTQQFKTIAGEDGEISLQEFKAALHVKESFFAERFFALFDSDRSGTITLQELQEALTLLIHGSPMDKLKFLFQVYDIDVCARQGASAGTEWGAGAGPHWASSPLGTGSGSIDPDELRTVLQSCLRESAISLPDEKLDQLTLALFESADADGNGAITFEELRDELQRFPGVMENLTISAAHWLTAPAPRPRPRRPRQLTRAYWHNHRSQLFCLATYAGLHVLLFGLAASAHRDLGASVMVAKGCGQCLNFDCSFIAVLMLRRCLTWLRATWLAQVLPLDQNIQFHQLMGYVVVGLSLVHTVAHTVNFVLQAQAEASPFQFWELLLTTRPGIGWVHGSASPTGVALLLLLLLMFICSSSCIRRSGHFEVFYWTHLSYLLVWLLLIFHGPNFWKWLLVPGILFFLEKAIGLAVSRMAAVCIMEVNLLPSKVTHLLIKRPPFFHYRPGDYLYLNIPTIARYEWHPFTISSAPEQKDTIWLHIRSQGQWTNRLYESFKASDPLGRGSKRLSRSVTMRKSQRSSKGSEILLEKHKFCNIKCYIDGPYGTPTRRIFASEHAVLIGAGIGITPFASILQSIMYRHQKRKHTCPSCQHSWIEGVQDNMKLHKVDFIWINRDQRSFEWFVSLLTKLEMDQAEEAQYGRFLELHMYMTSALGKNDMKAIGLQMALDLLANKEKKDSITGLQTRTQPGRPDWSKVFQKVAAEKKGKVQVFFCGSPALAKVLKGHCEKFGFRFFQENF

Structure (SMILES): C=C[C@H](C)[C@H](O)c1ccc(O)c2ccccc12
- composite z-score [1]: -0.455 and 0.247
- z-score [2]: -1.69 (inactive) and 0.651 (inactive)
- z-score [3]: -0.143 (inactive) and -0.287 (inactive)
- z-score [4]: 0.833 (inactive) and 1.94 (inactive)
- z-score [5]: 1.13 (inactive) and -0.456 (inactive)
- composite z-score [6]: -0.663 and -0.935
- composite z-score [7]: -0.206 and -0.182
- composite z-score (Torsin-1A (Homo sapiens) [8]): -1.49 and -0.75
- composite z-score (Torsin-1A (Homo sapiens) [9]): -0.0641 and 0.204
- composite z-score [10]: 0.153 and 1.7
- z-score [11]: 2.14 (inactive) and 2.25 (inactive)
- composite z-score [12]: -0.31 and -0.201
- z-score [13]: 0.656 (inactive) and 0.845 (inactive)
- z-score [14]: -0.627 (inactive) and -0.531 (inactive)
- z-score [15]: -0.984 (inactive) and -0.529 (inactive)
- z-score [16]: -0.408 (inactive) and -1.21 (inactive)
- z-score [17]: 1.13 and 0.885
- z-score [18]: -5.4 (inactive) and -5.09 (inactive)
- z-score [19]: -0.841 (inactive) and -0.878 (inactive)
- z-score [20]: 0.582 and 1.17

Structure (SMILES): C=CCN(C(=O)C(c1cccs1)N(CCOCCO)C(=O)/C=C\C(=O)O)c1ccc(OC)cc1 (stereo not given)
- composite z-score [1]: -0.459 and -0.385
- z-score [2]: -0.751 (inactive) and -0.299 (inactive)
- z-score [3]: -2.23 (inactive)
- z-score [4]: -1.58 (inactive) and -0.749 (inactive)
- z-score [5]: -0.418 (inactive) and -1.15 (inactive)
- composite z-score [6]: -1.09 and -2.3
- composite z-score [7]: -0.128 and -0.208
- composite z-score (Torsin-1A (Homo sapiens) [8]): -0.16 and -1.77
- composite z-score (Torsin-1A (Homo sapiens) [9]): -1.17 and -0.642
- composite z-score [10]: -0.452 and 0.0229
- z-score [11]: 3.55 (inactive) and 2.87 (inactive)
- composite z-score [12]: -0.262 and -0.142
- z-score [13]: 0.195 (inactive) and -0.888 (inactive)
- z-score [14]: -0.567 (inactive) and -0.967 (inactive)
- z-score [15]: 0.0684 (inactive) and -1.43 (inactive)
- z-score [16]: -0.922 (inactive) and -0.842 (inactive)
- z-score [17]: 2.24 and 0.28
- z-score [18]: 0.118 (inactive) and -0.448 (inactive)
- z-score [19]: -0.578 (inactive) and -1.19 (inactive)
- z-score [20]: -0.0456 and 0.0347

Structure (SMILES): C=CCN(CCCC)C(=O)C1N(CCCCCCO)C(=O)C2C(C(=O)O)C3C=CC21O3 (stereo not given)
- composite z-score [1]: -0.718 and -0.319
- z-score [2]: 0.427 (inactive) and 0.424 (inactive)
- z-score [3]: 0.759 (inactive) and 2.36 (inactive)
- z-score [4]: 0.0645 (inactive) and -0.769 (inactive)
- z-score [5]: 0.149 (inactive) and 0.147 (inactive)
- composite z-score [6]: -1.46 and -1.12
- composite z-score [7]: -0.35 and -0.312
- composite z-score (Torsin-1A (Homo sapiens) [8]): 1.31 and -1.36
- composite z-score (Torsin-1A (Homo sapiens) [9]): -2.04 and -2.49
- composite z-score [10]: -1.18 and -1.43
- z-score [11]: -0.91 (inactive) and -0.81 (inactive)
- composite z-score [12]: -0.31 and -0.101
- z-score [13]: 0.153 (inactive) and -0.368 (inactive)
- z-score [14]: -0.0395 (inactive) and 0.354 (inactive)
- z-score [15]: -0.661 (inactive) and -0.802 (inactive)
- z-score [16]: -0.11 (inactive) and -0.0605 (inactive)
- z-score [17]: -0.686 and -0.762
- z-score [18]: 0.634 (inactive) and 0.835 (inactive)
- z-score [19]: -0.159 (inactive) and -0.18 (inactive)
- z-score [20]: 0.75 and 1.01

Structure (SMILES): COc1ccc(COC(=O)NN=C2C[C@@H](O)[C@@H](O)[C@@H]3[C@@H]4C(=O)N(C(C)(C)C)C(=O)[C@@H]4CC[C@H]23)cc1
- composite z-score [1]: -0.0647
- z-score [2]: -1.47 (inactive)
- z-score [3]: 0.439 (inactive)
- z-score [4]: 0.876 (inactive)
- z-score [5]: 0.479 (inactive)
- composite z-score [6]: -0.199
- composite z-score [7]: -0.151
- composite z-score (Torsin-1A (Homo sapiens) [8]): 0.656
- composite z-score (Torsin-1A (Homo sapiens) [9]): -0.178
- composite z-score [10]: 0.352
- z-score [11]: 0.91 (inactive)
- composite z-score [12]: 0.0169
- z-score [13]: 1.91 (inactive)
- z-score [14]: -1.4 (inactive)
- z-score [15]: 0.708 (inactive)
- z-score [16]: -1.93 (inactive)
- z-score [17]: 1.25
- z-score [18]: -0.818 (inactive)
- z-score [19]: 0.00608 (inactive)
- z-score [20]: -1.43

Structure (SMILES): C[C@@H](c1ccccc1)N1C(=O)[C@H]2[C@H]3[C@H](O)[C@H](O)CC(=O)[C@@H]3CC[C@H]2C1=O
- composite z-score [1]: 0.314
- z-score [2]: -0.961 (inactive)
- z-score [3]: 0.00582 (inactive)
- z-score [4]: 1.25 (inactive)
- z-score [5]: 0.488 (inactive)
- composite z-score [6]: 0.192
- composite z-score [7]: -0.0791
- composite z-score (Torsin-1A (Homo sapiens) [8]): 0.712
- composite z-score (Torsin-1A (Homo sapiens) [9]): 0.113
- composite z-score [10]: 1.04
- z-score [11]: 0.212 (inactive)
- composite z-score [12]: -0.229
- z-score [13]: 0.207 (inactive)
- z-score [14]: -1.39 (inactive)
- z-score [15]: 0.279 (inactive)
- z-score [16]: -1.63 (inactive)
- z-score [17]: 0.732
- z-score [18]: -0.0197 (inactive)
- z-score [19]: 0.237 (inactive)
- z-score [20]: 0.776

Structure (SMILES): COC(=O)C1=C(C)N(Cc2ccccc2)C2=C3C(=O)N(c4ccccc4)C(=O)[C@@H]3[C@@](O)(C(=O)OC)C(=O)N2[C@@H]1c1ccccc1
- composite z-score [1]: 0.297 and 0.678
- z-score [2]: -0.146 (inactive) and -1.82 (inactive)
- z-score [3]: 0.9 (inactive)
- z-score [4]: 2.72 (inactive) and -0.615 (inactive)
- z-score [5]: -0.718 (inactive) and -0.78 (inactive)
- composite z-score [6]: 0.117 and 0.12
- composite z-score [7]: -0.024 and -0.0313
- composite z-score (Torsin-1A (Homo sapiens) [8]): 0.801 and 0.365
- composite z-score (Torsin-1A (Homo sapiens) [9]): 0.516 and 0.533
- composite z-score [10]: 0.574 and 0.726
- z-score [11]: 0.417 (inactive) and 0.339 (inactive)
- composite z-score [12]: 0.0752 and -0.0984
- z-score [13]: 0.518 (inactive) and 0.516 (inactive)
- z-score [14]: 0.372 (inactive) and -0.427 (inactive)
- z-score [15]: 0.509 (inactive) and 0.736 (inactive)
- z-score [16]: 0.54 (inactive) and -0.962 (inactive)
- z-score [17]: -0.528 and 1.43
- z-score [18]: -0.0787 (inactive) and 0.333 (inactive)
- z-score [19]: -0.0918 (inactive) and 0.833 (inactive)
- z-score [20]: -0.244 and 0.251

— PubChem BioAssay
